# Measured values from PubChem BioAssay AID1347426 (Functional Genomics Laboratory (NCATS/FGL), 2020).
# Hit rate of the full screen: of about 31,000 sequences, about 1,400 (4.5%) were called active. Many of the other results were omitted from the sample, so actives are more common in it than they were. Values without a mark were called inactive.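 Rule for the calls: active = median seed-adjusted z-score above 1 or below -1; inactive = the rest.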
# Test: Novel Modifiers of Survival Motor Neuron (SMN) Protein: Gene Identification via Genome-wide siRNA Screen;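 note: luminescence tracks full-length SMN protein made from the SMN2 reporter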
# Details: HEK293T SMN2-luciferase reporter, siRNA knockdown, 72 h; actives lie on both sides
# In short: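 Luciferase signal, proportional to full-length SMN made from an SMN2 cDNA reporter in stable HEK293T cells, was read 72 h after siRNA reverse transfection. Values were expressed as MAD scores after non-targeting-control normalization and log10 conversion; seed analysis flagged off-targets.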
row,Sequence,median seed-adjusted z-score
1,GUCAGUUGUUAGAACAUAATT against TRIM24,-0.22
2,GGAGUUACGAUAGCCGGAATT against DIAPH1,0.145
3,CCUUCACACGUACCACAAATT against TEKT2,-0.349
4,CUGGAUAAGUGUUUCGAAATT against AP3S2,0.521
5,AGGUCAUUGCUGAGAAGUATT against FMNL1,-0.3
6,GUAUCUGACUGACAUCCUUTT against PLCH2,0.593
7,UCAUAAUUAUCUCACCAGATT against MEOX2,1.36 (active)
8,CCACCUUCCUUAUCGACAUTT against FZD8,-0.177
9,CGGCGGAGUUUAUAGAUAATT against BCKDHA,-0.299
10,GACCCACAAAUAUACCAUUTT against SMAP1,-0.201
11,GUAUCAGCAUUGAUAGAUATT against GPR21,0.246
12,GACAAUAUCCUACCCAUUUTT against SLC25A16,0.0479
13,GGAUGAUCGAGACCAGUUUTT against XPO4,0.616
14,GGAGGAAUCUUGGUCCUUATT against SLC11A2,-0.157
15,CAGACGUGAUGACAAGAUUTT against S100A7,-0.253
16,GGCUAAGAAUGACCAUUAUTT against NPR2,0.0712
17,GAAACGAUGAAAUAAGAUATT against PTGS1,0.0458
18,CCCUCACCGUGCAUGAGAATT against ZNF74,1.17 (active)
19,CCUUGAUCCUCGACUGUAATT against COL5A1,-0.00475
20,GAGCACGACUGAAAAUGUATT against PTS,-0.103
21,CCCUCAGACUGUACGCAGATT against PGM5,-0.0543
22,GCUUUGACCUUCUUAGCAATT against SMARCAL1,-0.145

row,Sequence,median seed-adjusted z-score
1,GUGUAAGGAUCAAAAAGAATT against ZNF682,-0.155
2,CGUCUAAUGCUGCUCCACATT against AGPAT1,-1.38 (active)
3,CCAUUUGAGGUGAACCGUATT against RFWD3,0.554
4,CAUCUUUGCUAGUAAUCUATT against UBA7,2.41 (active)
5,CGUGUGGACUUGACAAGCATT against OBSCN,-0.798
6,GGAGCAUACAGAACGGACATT against SIPA1L3,0
7,CGAGAAAUUGCACAACCGATT against NACC1,1.59 (active)
8,GAGUCGAGAAGAUAAUGGATT against RABGEF1,0.278
9,CCGCUGCAACAACCAGAAATT against LRP3,-1.05 (active)
10,GCACUUGUAUAAUCAGACUTT against MRLC2,-0.492
11,GGUGUGAACUGCGAAGUGATT against NOTCH3,0.395
12,GCUCAUAAAUGAGAAGCUATT against PCDHB16,-0.523
13,GAAUGAGUUUUGUCAUGGATT against SUV39H2,-0.279
14,GCAUCAUCUCAGCACCAGATT against SLC5A12,0.279
15,CCAUCGUCAUGGAUCCAGATT against KDR,0.0728
16,GAAGGGCUCUUUCACAGCUTT against ADAMTS13,-0.276
17,CCAUUGCAAUCAACACCAATT against ALOX5,-0.201
18,GGAUGGUCGGAUUCUGAAATT against ITPKC,0.218
19,GGAAUUUACAUGGUCUAUUTT against PHF6,-0.268
20,GUGCGGUAGCUACUUGUUUTT against RRAD,-0.267
21,GCUCCUCAAAGGAUAUGAATT against CAB39L,0
22,GCCCACUGACCAUACCUCATT against NAT6,-0.327

row,Sequence,median seed-adjusted z-score
1,GGAUGACCAGGGUCUAUAATT against FMO4,-0.359
2,GGAUGGGAACAACCCUGCATT against HMGN4,-0.0471
3,GAAAAUGACGGUUAUAAGATT against PMM2,0.448
4,GCUUCUAUUUAGUCACGAATT against AKAP9,-1.22 (active)
5,GCUUUCGUCAAGUCAAAGATT against TIRAP,-0.431
6,GGAAUUCCGUAAAAGCAUUTT against HOXC13,-0.318
7,GCCUUCCACGCUUUCCUGATT against RGS16,0
8,CCACCGACGACAAUCUGUATT against ATP4A,0
9,GAACUAGGAGAUACAAUAUTT against ELOVL6,0.742
10,GCAUGGUAAUUUAUAGUUUTT against NGF,-0.325
11,GGAAGUUCAUGCCUCUGGATT against UBA7,2.41 (active)
12,GCAGGUCAGUUAUCAGACUTT against SLC17A1,-0.271
13,CAGCUUCAGGAGAAUGAAATT against PPP1CC,-0.344
14,GAGAACAUGUUGUUCCGCUTT against SSPO,0.397
15,GGAAGGCUCCAAACGGAAATT against PBRM1,-0.118
16,GGAAGAUCGAAAGUGCGAATT against GZMB,-0.0378
17,CGGGAAGAAUCAAAGUCGATT against KRT23,-0.0696
18,CAAUGUCCCAAGAUAAAGATT against PRPSAP1,0.224
19,CCGUCAAGGUGUAUUUUGATT against PPIB,0.038
20,GCAAAGUGCCGAAACAAGATT against ATF3,-0.000485
21,GGACGAAGGACGUGCUGUUTT against SHC2,-0.207
22,UGAGCAUGACUGAUUCCAATT against SFTPD,0.289

row,Sequence,median seed-adjusted z-score
1,CGCAUCCAAGAGUACCUUUTT against ZNF229,-0.497
2,ACUUAGUCAUCAUCAAGUATT against GK,-0.474
3,AGCUCAACCGGUUUAAUAATT against SLC9A1,0
4,GGCUCUCAGAUUGUUGACATT against GABARAPL2,0.528
5,UGGUGAAAAUUACAUCUGATT against CIP29,-1.18 (active)
6,CAAUGAAUUUUUCCGAAGATT against ITGA10,0.378
7,GUUACGCCCUGAUUCUAAATT against MAT2A,-1.9 (active)
8,GAUUACAACCUGUAUCGAATT against THOC1,-3.04 (active)
9,AUUUAUUUGUUGAGGUUAUTT against PIM3,-1.01 (active)
10,AGAUCACUGUAUCACCUCUTT against VDR,-0.031
11,GCUAGACCGACCCACCAUATT against FKBP6,-1.12 (active)
12,GACCUACUCUAGUGACAGATT against TRERF1,-0.0952
13,CUCUCAGACAAGCUACUGATT against CCL27,0
14,CAUCAUGACAUGUAUGAUUTT against PAFAH1B3,-0.381
15,GGAAAGAUCUUCAAUCAUATT against ZNF597,0.366
16,GAACUAUGCUAUACCAGAATT against IQCH,0
17,GGAUGACUACAGGCAAGAATT against GPA33,0.138
18,CCUUUAGCACGGAUAGUUUTT against ACAT2,1.25 (active)
19,GCAUUACCGCGAUGAAUUATT against DNAI1,-0.783
20,CCAUUGUAGUCUCUCCUCUTT against RECQL5,0
21,CAGAGAACCCAUUACAUCATT against HADH,1.11 (active)
22,GAGUGAUCAGAGACCGAAATT against IARS,-0.198

row,Sequence,median seed-adjusted z-score
1,GGAGCGGAAUGAACUCAAATT against RILP,0.503
2,GUACUGUAGAGAAAGCGUATT against ZNF606,0.118
3,CGUGGUACCAGACAUCUGATT against CCL17,0.178
4,GAAGAUGACAUGUACCGUATT against XPA,2.03 (active)
5,GGAUUAUGAGUACCGAGAATT against MAP3K14,-0.0609
6,AGGAGUUCUUGGUCAUGAUTT against TNNC2,-0.773
7,CGAUCGCAAGUACCACGAATT against ATP8B1,0.357
8,GCAGGUACAUGUCUUGUCUTT against SPRY2,0.148
9,GACUACCAGUUGAUCAUGUTT against TTBK1,0.00054
10,GCUCAUACCUCGGAUGUCATT against GPR31,-0.0381
11,GGCCUAUGCUAAUCAUUCUTT against FANCA,0.418
12,CAUCCUGCAGAGUAUCUAATT against EPHA5,-0.00876
13,GGUCGAAGUGUACCCAGUATT against USP11,-0.0327
14,GGCACUAAGUUUGACCGGATT against AQR,-1.56 (active)
15,CUGUCCAUAGUGUCAUUAATT against GALNT1,-0.164
16,GAUGCAUGUUUGUAAAAAUTT against KCNJ6,-1.6 (active)
17,GGGCCUUUCUUGGACUGAUTT against PHF7,0.425
18,CAGCAUACUUUAUCGCCUUTT against DICER1,0.101
19,CAAAAUCCUUUGUGAGUAATT against GPR174,-0.324
20,GCUUCACUCAGAUUCCGAUTT against DYNC1I2,-0.167
21,GCAAGUGAAUAUGCGGAUATT against SNRPE,-2.77 (active)
